# Results filed as inconclusive are left out. A call without a number means that no potency is given here. Unmarked numbers belong to inactive results. The source made the active and inactive calls. The call rests on the fitted dose curve; in most records, active means well fitted cell-killing curve with a large enough effect in the repeat runs; inconclusive means weak or mixed curves, or effect the other way; inactive means flat fitted curve, though single readings scatter.
# How the values were obtained:
# [1] = cAMP Responsive Elements (CRE) small molecule antagonists, cell-based qHTS assay: qHTS cell viability counter screen (AID 2060913); further: nearly all actives have a fitted effect of over 40% in size
# Method in brief: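 CRE-bla HEK293T cells (2,000/well, 18 h) given compound plus NKH477 0.25 uM final for 3 h at 37C; viability counter-screen by CellTiter-Glo luminescence in same wells after 30 min.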
# [2] = cAMP Responsive Elements (CRE) small molecule agonists, cell-based qHTS assay: qHTS cell viability counter screen (AID 2060914);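 further: viability read after 3 h of compound exposure; nearly all actives have a fitted effect of over 50% in size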
# Method in brief: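 HEK 293T CRE-bla; DMEM + 10% dialyzed FBS, 25 mM HEPES; 18 h pre-incubation; compound 3 h, 37 °C/5% CO2; CellTiter-Glo added after reporter read; luminescence after 30 min RT.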
# Potency means the concentration at half of the fitted maximal effect.
smiles,measurement,setting,value
CCCCOCCOCCO,Potency,[1],inactive
same,Potency,[2],inactive
Cc1cc(C2(c3cc(C)c(O)cc3C)OS(=O)(=O)c3ccccc32)c(C)cc1O,Potency,[1],inactive
same,Potency,[2],inactive
Cc1cn([C@H]2C[C@H](F)[C@@H](CO)O2)c(=O)[nH]c1=O,Potency,[1],inactive
same,Potency,[2],inactive
O=CC1CC1,Potency,[1],inactive
same,Potency,[2],inactive
O=C(O)c1cc(-c2ccccc2)nc2ccccc12,Potency,[1],inactive
same,Potency,[2],inactive
OCCCCCCO,Potency,[1],inactive
same,Potency,[2],inactive
CC(C)CC(C)(O)C#CC(C)(O)CC(C)C (stereo not drawn),Potency,[1],inactive
same,Potency,[2],inactive
COc1c(Cl)c(Cl)c(Cl)c(Cl)c1Cl,Potency,[1],inactive
same,Potency,[2],inactive
CCCC(O)C(CC)CO (stereo not drawn),Potency,[1],inactive
same,Potency,[2],inactive
COc1cc(C(=O)NC2CCCNC2)cc(OC)c1OC (stereo not drawn),Potency,[1],inactive
same,Potency,[2],inactive
[Cl][In]([Cl])[Cl],Potency,[1],inactive
same,Potency,[2],inactive
CCCCOC(=O)C(=O)OCCCC,Potency,[1],inactive
same,Potency,[2],inactive
COc1cc(Nc2c(C#N)cnc3cc(OCCCN4CCN(C)CC4)c(OC)cc23)c(Cl)cc1Cl,Potency,[1],inactive
same,Potency,[2],inactive
[O]=[Bi],"viability change, negative = cytotoxic",[1],-2.63% [at 8.39 µM]
same,"activity change, negative = cytotoxicity",[2],-8.94% [at 8.39 µM]
OCc1c2ccccc2cc2ccccc12,Potency,[1],inactive
same,Potency,[2],inactive
NNC(=O)CCCCC(=O)NN,Potency,[1],inactive
same,Potency,[2],inactive
CCCCCCCCCO,Potency,[1],inactive
same,Potency,[2],inactive
C=C[Si](OCC)(OCC)OCC,Potency,[1],inactive
same,Potency,[2],inactive
Clc1ccc(C(Cn2ccnc2)OCc2ccc(Sc3ccccc3)cc2)c(Cl)c1 (stereo not drawn),Potency,[2],inactive
COCCOCCOCCOCCO,Potency,[1],inactive
same,Potency,[2],inactive
CCCCC(CC)CN (stereo not drawn),Potency,[1],inactive
same,Potency,[2],inactive
CC1CCc2cc(F)cc3c(=O)c(C(=O)O)cn1c23 (stereo not drawn),Potency,[1],inactive
same,Potency,[2],inactive
Nc1ccn([C@H]2CS[C@@H](CO)O2)c(=O)n1,Potency,[1],inactive
same,Potency,[2],inactive
CN1[C@@H]2CC[C@H]1CC(OC(=O)C(CO)c1ccccc1)C2 (stereo partly drawn),Potency,[1],inactive
same,Potency,[2],inactive
COc1cc(C=C2CCC/C(=C\c3ccc(O)c(OC)c3)C2=O)ccc1O,Potency,[1],inactive
same,Potency,[2],inactive
Clc1ccc2c(c1)CCc1cccnc1C2=C1CCNCC1,Potency,[1],inactive
same,Potency,[2],inactive
Oc1cc2ccccc2c2ccccc12,Potency,[1],13.7 µM (active)
same,Potency,[2],13.7 µM (active)
CN(C)C(=O)CNC(=O)Cc1ccccc1,Potency,[1],inactive
same,Potency,[2],inactive
CCCC(=O)O,Potency,[1],inactive
same,Potency,[2],inactive
CC(C(=O)O)c1ccc2c(c1)CC(=O)c1ccccc1S2 (stereo not drawn),Potency,[1],inactive
same,Potency,[2],inactive
CCC(CN)=C(c1ccccc1)c1ccccc1,Potency,[1],inactive
same,Potency,[2],inactive
NCC1CCC(C(=O)Oc2ccc(CCC(=O)O)cc2)CC1 (stereo not drawn),Potency,[1],inactive
same,Potency,[2],inactive
O=[N+]([O-])c1cc(N(CCO)CCO)ccc1NCCO,Potency,[1],inactive
same,Potency,[2],inactive
CNCCc1ccccn1,Potency,[1],inactive
same,Potency,[2],inactive
NC(=O)c1cnccn1,Potency,[1],inactive
same,Potency,[2],inactive
COc1cc(OC)nc(O[C@H](C(=O)O)C(OC)(c2ccccc2)c2ccccc2)n1,Potency,[1],inactive
same,Potency,[2],inactive
O=C(O)CCc1nc(-c2ccccc2)c(-c2ccccc2)o1,Potency,[1],inactive
same,Potency,[2],inactive
Cc1c(N)cccc1N,Potency,[1],inactive
same,Potency,[2],inactive
CCOc1ccc(OCC)c(Cl)c1,Potency,[1],inactive
same,Potency,[2],inactive
CC(C)Nc1nc(N)nc(Cl)n1,Potency,[1],inactive
same,Potency,[2],inactive
CCOC(C)OCC,Potency,[1],inactive
same,Potency,[2],inactive
CC(C)c1ccc2ncccc2c1,Potency,[1],inactive
same,Potency,[2],inactive
O=[N+]([O-])c1cccc(C(F)(F)F)c1,Potency,[1],inactive
same,Potency,[2],inactive
OCC1CC2CC1C1CCC(CO)C21 (stereo not drawn),Potency,[1],inactive
same,Potency,[2],inactive
CNCc1ccccc1,Potency,[1],inactive
same,Potency,[2],inactive
CC1(C)[C@@H](O[C@H]2O[C@H](C(=O)O)[C@@H](O)[C@H](O)[C@H]2O[C@@H]2O[C@H](C(=O)O)[C@@H](O)[C@H](O)[C@H]2O)CC[C@]2(C)[C@H]3C(=O)C=C4[C@@H]5C[C@@](C)(C(=O)O)CC[C@]5(C)CC[C@@]4(C)[C@]3(C)CC[C@@H]12,Potency,[1],inactive
same,Potency,[2],inactive
CCCCN(CCCC)C(=S)SSC(=S)N(CCCC)CCCC,Potency,[1],inactive
same,Potency,[2],inactive
CC(C)Cn1cnc2c(N)nc3ccccc3c21,"viability change, negative = cytotoxic",[1],-1.2% [at 18.9 µM]
same,"activity change, negative = cytotoxicity",[2],-0.0081% [at 18.9 µM]
NS(=O)(=O)c1cc2c(cc1Cl)NC(CC1CCCC1)NS2(=O)=O (stereo not drawn),Potency,[1],inactive
same,Potency,[2],inactive
Cn1c(=O)c2c(ncn2CC2OCCO2)n(C)c1=O,Potency,[1],inactive
same,Potency,[2],inactive
O=C(O)C(=O)O,Potency,[1],inactive
same,Potency,[2],inactive
CCOc1ccccc1O,Potency,[2],inactive
Cc1nc2ccc(CN(C)c3ccc(C(=O)N[C@@H](CCC(=O)O)C(=O)O)s3)cc2c(=O)[nH]1,Potency,[2],inactive
Nc1cccc(S(=O)(=O)O)c1,Potency,[2],inactive
COc1nc(C)nc(N)n1,Potency,[2],inactive
CC1(C)OC[C@@H](COC(=O)CCc2ccc(OC[C@@H](O)CNCCNC(=O)N3CCOCC3)cc2)O1,Potency,[2],inactive
Oc1ccc2ccccc2c1,Potency,[2],inactive
CCCCCCCCOC(=O)c1cc(O)c(O)c(O)c1,Potency,[2],inactive
COC[C@H](c1ccc(C(F)(F)F)cc1)N1CCN(C2(C)CCN(C(=O)c3c(C)ncnc3C)CC2)C[C@H]1C,Potency,[2],inactive
CC(O)(c1ccc(Cl)cc1)c1ccc(Cl)cc1,Potency,[2],inactive
C/C(=N\O)[C@@H](C)NCC(C)(C)CN[C@H](C)/C(C)=N/O,Potency,[2],inactive
CCCCCCCCS(=O)C(C)Cc1ccc2c(c1)OCO2 (stereo not drawn),Potency,[2],inactive
O=c1cc(O)c(Cl)c[nH]1,Potency,[2],inactive
